About 83,000 compounds went through this panel and 20% of them were active in at least one assay; those are over-represented in the sample as a whole.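 Assay: single dose, 48 h. Readout: percent growth (0 = no net growth; negative = cell death). Active: <10.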 A number with no mark means an inactive call. Activity calls are given as the source filed them.
Key:
Assay in all cases: NCI-60 one-dose screen, 48 h (100 = growth as untreated, 0 = no growth, -100 = all killed)
Conditions in all cases: 10 µM
HCT-15 colon = test system: HCT-15 colon
HT29 colon = test system: HT29 colon
SNB-75 CNS = test system: SNB-75 CNS
SNB-19 CNS = test system: SNB-19 CNS
PC-3 prostate = test system: PC-3 prostate
SK-MEL-5 melanoma = test system: SK-MEL-5 melanoma
UACC-62 melanoma = test system: UACC-62 melanoma
LOX IMVI melanoma = test system: LOX IMVI melanoma
SK-MEL-28 melanoma = test system: SK-MEL-28 melanoma
U251 CNS = test system: U251 CNS

| SMILES | growth (HCT-15 colon) | growth (HT29 colon) | growth (SNB-75 CNS) | growth (SNB-19 CNS) | growth (PC-3 prostate) | growth (SK-MEL-5 melanoma) | growth (UACC-62 melanoma) | growth (LOX IMVI melanoma) | growth (SK-MEL-28 melanoma) | growth (U251 CNS) |
| --- | --- | --- | --- | --- | --- | --- | --- | --- | --- | --- |
| CC1(C)CC[C@]2(C(=O)NCCCNCCCCNCCCN)CC[C@]3(C)C(=CC[C@@H]4[C@@]5(C)Cc6c([nH]c7ccccc67)C(C)(C)[C@@H]5CC[C@]43C)[C@H]2C1 | 85% | 92.4% | 101% | 57.9% | 65.8% | 81.5% | 116% | 92.6% | 102% | – |
| O=c1[nH]n(C(=S)N/N=C/c2ccc(F)cc2)c(=O)c2ccccc12 | 22.9% | 58.1% | 97.4% | 47.6% | 58.1% | – | 44.7% | -24.9% (active) | 91.5% | 25.6% |
| Cc1noc2c(Cc3ccccc3)nn(CC(=O)N/N=C/c3ccc(F)cc3)c(=O)c12 | 94.1% | 94.8% | 9.02% (active) | 32.4% | 65.6% | – | 94% | 36.3% | 90.4% | 42.8% |
| COc1ccc2[nH]c(=O)c(CSc3ccc(Nc4nccc(-c5ccc(Cl)cc5)n4)cc3)cc2c1 | 97% | 104% | 110% | 71.6% | 83.2% | – | 105% | 89% | 109% | 94.2% |
| CSc1nc(-c2cccc(C)c2)c2cc(-c3ccccc3)n(C)c2n1 | 15.3% | 9.09% (active) | -2% (active) | 30.2% | 21.7% | – | 11.1% | 21.4% | 34.7% | 17.4% |
| CC(C)(C)Nc1nc2cc(Cl)c(Cl)cc2nc1S(C)(=O)=O | -35.8% (active) | 47.4% | 45.1% | 102% | 54% | – | 52.9% | -98% (active) | 62.3% | 68.7% |
| O=C(CSc1nnc(-c2ccc3nc(-c4ccc(Cl)cc4)[nH]c3c2)o1)Nc1ccc(Cl)cc1 | -84% (active) | -35.4% (active) | 58% | -49.4% (active) | -7.65% (active) | – | -87.1% (active) | -99.2% (active) | -76.9% (active) | -57.7% (active) |
| Cc1nc(Nc2nc(C)c3ccc(OCCN4CCOCC4)cc3n2)[nH]c(=O)c1C | -48.7% (active) | -56.9% (active) | 25.9% | -2.34% (active) | 11.5% | – | -84.6% (active) | -51.7% (active) | -21.3% (active) | 8.71% (active) |
| O=C(CSc1nnc(-c2c[nH]c3ccccc23)n1-c1ccccc1)c1ccc(Cl)cc1 | 73.3% | 42.6% | 54.7% | 40% | 60.4% | – | 52.8% | 15.9% | 68.3% | 30.1% |
| CC(=O)NCC1=C(C)C=C2C(=O)[C@](C)(O)C3(CC3)C(C)=C21 | -20% (active) | -20.4% (active) | -74.5% (active) | -49.8% (active) | 2.77% (active) | – | -91% (active) | -49.3% (active) | -93.3% (active) | -13.2% (active) |
| CN1CCN(c2ccc(Nc3nc(N4CCN(S(=O)(=O)c5ccc(Cl)cc5)CC4)c4sccc4n3)cc2)CC1 | -78.6% (active) | -51.3% (active) | 67.1% | 28.4% | 28.5% | – | -90.3% (active) | -90.1% (active) | -98.6% (active) | -85.2% (active) |
| Cc1ccc(/C=C/C(=O)c2ccc(S(=O)(=O)NCCNc3nc(Nc4ccc(F)cc4)nc(N(C)C)n3)cc2)cc1 | -46.4% (active) | -55.6% (active) | 81.3% | 44.7% | 12.3% | 29.4% | 32.5% | -100% (active) | 40.5% | – |
| CCOC(=O)C1=C(N)N(c2ccccc2)C2=C(C(=O)CC(C)(C)C2)C1c1ccccc1OC (stereo unspecified) | 96.3% | 103% | 94% | 92.2% | 89.2% | – | 80.4% | 101% | 110% | 111% |
| CN(C(=O)c1ccc(C(C)(C)C)cc1)c1sc2c(c1C#N)CCC(=O)C2 | -68.6% (active) | 113% | 98% | 8.17% (active) | 2.52% (active) | – | -43.7% (active) | -71.5% (active) | 60.3% | -22.7% (active) |
| COc1cccc(C(N)=Nc2ccc(OCCCCCCn3cncn3)cc2)c1 | 16.8% | -27.9% (active) | 54.4% | 37.6% | 34.4% | – | 36.4% | 36% | 51.4% | 10.3% |
| Cc1ccc2nc(-c3ccc(-c4nnc(SCC(=O)Nc5ccc(Cl)cc5)o4)cc3)[nH]c2c1 | 21.9% | 31.2% | 101% | 26.7% | 14% | – | 56.3% | – | 39.7% | -21% (active) |
| CN1CCN(c2ccc(C(=O)/C=C/c3ccc(OC(F)F)cc3)cc2)CC1 | -49.1% (active) | 13.4% | 73.8% | 47.4% | 25.5% | 52.9% | 44.6% | -100% (active) | 67.5% | – |
| CC(=O)Nc1ccc(-c2cn(-c3cccc(C(=O)Nc4cc(C(F)(F)F)cc(C(F)(F)F)c4)c3)nn2)cn1 | -40.5% (active) | -37.4% (active) | -6.74% (active) | -42.4% (active) | -59.5% (active) | – | – | -100% (active) | -46.4% (active) | -66.2% (active) |
| COc1ccc(C2N(c3ccc(Br)cc3)N=C(C(C)=O)N2[C@H]2[C@H](OC(C)=O)O[C@H](COC(C)=O)[C@@H](OC(C)=O)[C@@H]2OC(C)=O)cc1 (stereo partly specified) | 61.4% | 75.2% | 74.7% | 78.2% | 43.2% | – | – | 71.1% | 86.4% | 74.8% |
| O=C1Nc2ccc(Cl)cc2/C1=C/c1ccc(OCc2ccccn2)cc1 | 35.7% | 67.5% | 113% | 50.7% | 62.1% | 89.5% | 66.7% | 56.5% | 100% | – |
| O=C(Nc1ccc(F)c(Cl)c1)c1cc(-c2ccc(F)cc2F)ccc1O | -18.7% (active) | 26.8% | -20.9% (active) | 13% | 1.28% (active) | – | -54.6% (active) | -57.2% (active) | -16.2% (active) | 11.5% |
| CC(=O)NS(=O)(=O)c1ccc(NC(=O)CSC2=NC(c3ccccc3)C(C(C)=O)=C(C)N2)cc1 (stereo unspecified) | 101% | 114% | 99% | 104% | 110% | 101% | 98.5% | 94.9% | 107% | – |
| COc1ccc(-c2cc(C(=O)N=Nc3c(O)[nH]c4ccc(Br)cc34)c3ccccc3n2)cc1 | -60.8% (active) | -1.14% (active) | 108% | -3.47% (active) | 23.1% | – | 32.6% | -51.5% (active) | 65.9% | – |
| COc1ccc2nc(Cl)c(-c3cc(-c4ccccc4)nc(=O)[nH]3)cc2c1 | 0.676% (active) | 32.2% | 70.1% | 31.5% | 48.8% | 74.2% | 66.8% | -46.4% (active) | 97.7% | – |
| O=C(NO)c1ccc(CNc2nc(-c3ccccc3)c3ccccc3n2)cc1 | -6.55% (active) | 4.73% (active) | 29% | -8.9% (active) | 16.7% | -87.8% (active) | -87.2% (active) | -96.9% (active) | -2.7% (active) | – |
| CCOC(=O)C1=C(N)N(c2ccccc2)C2=C(C(=O)CC(C)(C)C2)C1c1ccc(Cl)cc1 (stereo unspecified) | 14.5% | 34.8% | 73% | 34.9% | 21.6% | 27.7% | 22.2% | 41.5% | 44.5% | – |
| NC(=Nc1ccc(OCCCCCCCCn2ccnn2)cc1)c1ccccc1 | 15.8% | – | 61.2% | 41.7% | 35.8% | – | – | 26.6% | 49.2% | 12.2% |
| CN1C(=O)N(C)C2SC(N/N=C/c3cccs3)=NC21 (stereo unspecified) | 20.2% | 7.66% (active) | -1.77% (active) | 30.3% | 48.3% | 8.57% (active) | 4.74% (active) | 28.7% | 47.5% | – |

From PubChem BioAssay (NCI)
